Measured values reported in PubChem BioAssay (NCI).
This is part of a sample that, as a whole, favours compounds with a hit. Of some 83,000 tested, about 20% had one in any assay.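 Growth was measured after 48 h exposure to one concentration of compound in 96-well plates. Values under 10 count as active.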

Key:
Experiment in all cases: NCI-60 one-dose screen, 48 h (100 = growth as untreated, 0 = no growth, -100 = all killed)
Details in all cases: 10 µM
RPMI-8226 leukemia = tested on: RPMI-8226 leukemia
OVCAR-8 ovarian = tested on: OVCAR-8 ovarian
OVCAR-5 ovarian = tested on: OVCAR-5 ovarian
OVCAR-4 ovarian = tested on: OVCAR-4 ovarian
SK-OV-3 ovarian = tested on: SK-OV-3 ovarian
IGROV1 ovarian = tested on: IGROV1 ovarian
OVCAR-3 ovarian = tested on: OVCAR-3 ovarian
HS 578T breast = tested on: HS 578T breast
NCI/ADR-RES ovarian = tested on: NCI/ADR-RES ovarian
T-47D breast = tested on: T-47D breast
BT-549 breast = tested on: BT-549 breast
MDA-MB-435 melanoma = tested on: MDA-MB-435 melanoma
SW-620 colon = tested on: SW-620 colon
MCF7 breast = tested on: MCF7 breast
HCT-116 colon = tested on: HCT-116 colon
HCC-2998 colon = tested on: HCC-2998 colon
KM12 colon = tested on: KM12 colon

Measured: growth

Clc1ccc(Sc2nc(NC3CC3)nc(Sc3ccc(Cl)cc3)n2)cc1
inactive: RPMI-8226 leukemia 62% | OVCAR-8 ovarian 87.4% | OVCAR-5 ovarian 92.9% | OVCAR-4 ovarian 66.3% | SK-OV-3 ovarian 72.8% | IGROV1 ovarian 64.7% | OVCAR-3 ovarian 85.8% | HS 578T breast 96.1% | NCI/ADR-RES ovarian 78.3% | T-47D breast 65% | BT-549 breast 104% | MDA-MB-435 melanoma 87.8% | SW-620 colon 83.3% | MCF7 breast 72% | HCT-116 colon 53.7% | HCC-2998 colon 90.2% | KM12 colon 76.6%

c1ccc2c(c1)oc1c3c(ccc12)NCCC3
inactive: RPMI-8226 leukemia 93.8% | OVCAR-8 ovarian 98.2% | OVCAR-5 ovarian 102% | OVCAR-4 ovarian 94.3% | SK-OV-3 ovarian 107% | IGROV1 ovarian 98.6% | OVCAR-3 ovarian 103% | HS 578T breast 109% | NCI/ADR-RES ovarian 97.7% | T-47D breast 59.9% | BT-549 breast 89.5% | MDA-MB-435 melanoma 106% | SW-620 colon 103% | MCF7 breast 40.9% | HCT-116 colon 95.7% | HCC-2998 colon 97.2% | KM12 colon 101%

COc1cc(/C=C2\Oc3cc(OCC(=O)c4ccccc4)ccc3C2=O)cc(OC)c1OC
inactive: RPMI-8226 leukemia 107% | OVCAR-8 ovarian 109% | OVCAR-5 ovarian 136% | OVCAR-4 ovarian 109% | SK-OV-3 ovarian 120% | IGROV1 ovarian 55.1% | OVCAR-3 ovarian 110% | HS 578T breast 107% | NCI/ADR-RES ovarian 97.2% | T-47D breast 73.6% | BT-549 breast 128% | MDA-MB-435 melanoma 103% | SW-620 colon 114% | MCF7 breast 99.1% | HCT-116 colon 106% | HCC-2998 colon 120% | KM12 colon 98.9%

C[C@]12CC[C@@H]3c4ccc(O)cc4C[C@@H](O)[C@H]3[C@@H]1CC[C@@H]2O
inactive: RPMI-8226 leukemia 103% | OVCAR-8 ovarian 106% | OVCAR-5 ovarian 111% | OVCAR-4 ovarian 105% | SK-OV-3 ovarian 116% | IGROV1 ovarian 99.7% | OVCAR-3 ovarian 114% | HS 578T breast 117% | NCI/ADR-RES ovarian 113% | T-47D breast 118% | BT-549 breast 102% | MDA-MB-435 melanoma 95.8% | SW-620 colon 110% | MCF7 breast 115% | HCT-116 colon 105% | HCC-2998 colon 118% | KM12 colon 111%

CC(=O)[C@H]1CC[C@H]2[C@@H]3CCC4=CC(=O)C=C[C@]4(C)[C@H]3CC[C@]12C
inactive: RPMI-8226 leukemia 68% | OVCAR-8 ovarian 92.4% | OVCAR-5 ovarian 93.2% | OVCAR-4 ovarian 87.2% | SK-OV-3 ovarian 104% | IGROV1 ovarian 94.8% | OVCAR-3 ovarian 106% | HS 578T breast 96.2% | NCI/ADR-RES ovarian 98.4% | T-47D breast 86.8% | BT-549 breast 98% | MDA-MB-435 melanoma 98.7% | SW-620 colon 108% | MCF7 breast 97.9% | HCT-116 colon 85.6% | HCC-2998 colon 99.2% | KM12 colon 107%

CCOC(=O)C1(CC(C)C)CCOC1=O (stereo not drawn)
inactive: RPMI-8226 leukemia 95.6% | OVCAR-8 ovarian 93.8% | OVCAR-5 ovarian 97% | OVCAR-4 ovarian 95.5% | SK-OV-3 ovarian 101% | IGROV1 ovarian 119% | OVCAR-3 ovarian 104% | HS 578T breast 110% | NCI/ADR-RES ovarian 98.8% | T-47D breast 99% | BT-549 breast 105% | MDA-MB-435 melanoma 104% | SW-620 colon 98.3% | MCF7 breast 93.5% | HCT-116 colon 107% | HCC-2998 colon 106% | KM12 colon 99.3%

CCN1CCCC1CNC(=O)c1ncc(-c2ccc(C(F)(F)F)cc2)c(NC2CCCCCC2)n1 (stereo not drawn)
inactive: RPMI-8226 leukemia 58.9% | OVCAR-8 ovarian 74% | OVCAR-5 ovarian 101% | OVCAR-4 ovarian 78% | SK-OV-3 ovarian 89.9% | IGROV1 ovarian 77% | OVCAR-3 ovarian 79.5% | HS 578T breast 92.1% | NCI/ADR-RES ovarian 89.7% | T-47D breast 78.9% | BT-549 breast 99.2% | MDA-MB-435 melanoma 72.6% | SW-620 colon 96.2% | MCF7 breast 43.6% | HCT-116 colon 54.9% | HCC-2998 colon 72.4% | KM12 colon 75.3%

Fc1cc(C(F)(F)F)ccc1-c1cncnc1NC1CCCCCC1
inactive: RPMI-8226 leukemia 76.1% | OVCAR-8 ovarian 87.1% | OVCAR-5 ovarian 106% | OVCAR-4 ovarian 85.3% | SK-OV-3 ovarian 101% | IGROV1 ovarian 96.8% | OVCAR-3 ovarian 109% | HS 578T breast 102% | NCI/ADR-RES ovarian 91.4% | T-47D breast 91.8% | BT-549 breast 96% | MDA-MB-435 melanoma 104% | SW-620 colon 101% | MCF7 breast 92.3% | HCT-116 colon 95.8% | HCC-2998 colon 107% | KM12 colon 107%

CCCCCCCCCCCCCCCC(=O)OC1[C@@H](OC(=O)CCCCCCCCCCCCCCC)[C@@H](C(=O)N[C@@H](CCCCN)C(=O)OC)O[C@H]1n1cnc2c(=O)[nH]c(NC(=O)C(C)C)nc21 (stereo partly drawn)
inactive: RPMI-8226 leukemia 92.5% | OVCAR-8 ovarian 87% | OVCAR-5 ovarian 108% | OVCAR-4 ovarian 120% | SK-OV-3 ovarian 99.4% | IGROV1 ovarian 91.8% | OVCAR-3 ovarian 105% | HS 578T breast 107% | NCI/ADR-RES ovarian 102% | T-47D breast 88.2% | BT-549 breast 105% | MDA-MB-435 melanoma 99.6% | SW-620 colon 104% | MCF7 breast 96.4% | HCT-116 colon 85.4% | HCC-2998 colon 101% | KM12 colon 95%
